Results reported in PubChem BioAssay (NCI).
This is part of a sample that, as a whole, favours compounds with a hit. Of some 83,000 tested, about 20% had one in any assay.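 A percent growth of 40 corresponds to 60% growth inhibition; 0 means no net growth; -100 means all cells died. Active threshold: below 10.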 Calls of active or inactive are those of the source.

Assays:
Assay in all cases: NCI-60 one-dose screen, 48 h (100 = growth as untreated, 0 = no growth, -100 = all killed)
Details in all cases: 10 µM unless noted
DU-145 prostate = test system: DU-145 prostate
K-562 leukemia = test system: K-562 leukemia
MALME-3M melanoma = test system: MALME-3M melanoma
MDA-MB-231 breast = test system: MDA-MB-231 breast
RXF 393 renal = test system: RXF 393 renal
SF-268 CNS = test system: SF-268 CNS
SF-295 CNS = test system: SF-295 CNS
SF-539 CNS = test system: SF-539 CNS
UACC-257 melanoma = test system: UACC-257 melanoma
M14 melanoma = test system: M14 melanoma
HCT-15 colon = test system: HCT-15 colon
HT29 colon = test system: HT29 colon
SNB-75 CNS = test system: SNB-75 CNS
SNB-19 CNS = test system: SNB-19 CNS
U251 CNS = test system: U251 CNS
PC-3 prostate = test system: PC-3 prostate
SK-MEL-5 melanoma = test system: SK-MEL-5 melanoma
UACC-62 melanoma = test system: UACC-62 melanoma
LOX IMVI melanoma = test system: LOX IMVI melanoma
SK-MEL-28 melanoma = test system: SK-MEL-28 melanoma

Measured: growth

CCSC(SCC)c1ccc(Cl)cc1
inactive: DU-145 prostate 107% | K-562 leukemia 118% | MALME-3M melanoma 102% | MDA-MB-231 breast 107% | RXF 393 renal 114% | SF-268 CNS 100% | SF-295 CNS 87.1% | SF-539 CNS 107% | UACC-257 melanoma 99.4% | M14 melanoma 110% | HCT-15 colon 108% | HT29 colon 97.4% | SNB-75 CNS 107% | SNB-19 CNS 110% | U251 CNS 102% | PC-3 prostate 101% | SK-MEL-5 melanoma 110% | UACC-62 melanoma 98.6% | LOX IMVI melanoma 95.9% | SK-MEL-28 melanoma 115%

CN1C(=O)/C(=C\c2c(Cl)cccc2Cl)c2ccccc21
inactive: DU-145 prostate 99.6% | K-562 leukemia 30.7% | MALME-3M melanoma 79% | MDA-MB-231 breast 87.2% | RXF 393 renal 85.1% | SF-268 CNS 87.2% | SF-295 CNS 86.3% | SF-539 CNS 87.1% | UACC-257 melanoma 87.2% | M14 melanoma 75.5% | HCT-15 colon 67% | HT29 colon 84.5% | SNB-75 CNS 61.3% | SNB-19 CNS 80% | U251 CNS 88.4% | PC-3 prostate 95% | SK-MEL-5 melanoma 86.5% | UACC-62 melanoma 71.2% | LOX IMVI melanoma 82.5% | SK-MEL-28 melanoma 94.4%

CCCNc1nc2ccccc2c2c1S(=O)(=O)c1ccc(Cl)cc1C2=O
active: K-562 leukemia 8.48% | MDA-MB-231 breast -0.717% | SF-539 CNS 6.35% | M14 melanoma 5.71% | HCT-15 colon 7.22% | HT29 colon 9.72% | U251 CNS 1.6% | SK-MEL-5 melanoma 2.77% | LOX IMVI melanoma 4.45%
inactive: DU-145 prostate 19.4% | MALME-3M melanoma 21.9% | RXF 393 renal 12% | SF-268 CNS 20.4% | SF-295 CNS 15.8% | UACC-257 melanoma 17.8% | SNB-75 CNS 15.6% | SNB-19 CNS 24.4% | PC-3 prostate 25.1% | UACC-62 melanoma 10.9% | SK-MEL-28 melanoma 32.8%

Cc1ccc(NC(=O)Cn2cc(CN3CCN(c4ccnc5cc(Cl)ccc45)CC3)nn2)cc1
inactive: DU-145 prostate 102% | K-562 leukemia 63.8% | MALME-3M melanoma 100% | MDA-MB-231 breast 77.1% | RXF 393 renal 88.5% | SF-268 CNS 80.1% | SF-295 CNS 86.3% | SF-539 CNS 98.7% | UACC-257 melanoma 103% | M14 melanoma 103% | HCT-15 colon 84.7% | HT29 colon 105% | SNB-75 CNS 70.7% | SNB-19 CNS 89.2% | U251 CNS 89.4% | PC-3 prostate 63.1% | SK-MEL-5 melanoma 77.7% | UACC-62 melanoma 77.7% | LOX IMVI melanoma 82.4% | SK-MEL-28 melanoma 104%

COc1ccc(Nc2ncc(Br)c(NCCCNC(=O)c3cccs3)n2)cc1
active: RXF 393 renal -26.7%
inactive: DU-145 prostate 35.6% | K-562 leukemia 28% | MALME-3M melanoma 55.4% | MDA-MB-231 breast 31.2% | SF-268 CNS 13.2% | SF-295 CNS 52.4% | SF-539 CNS 14.8% | UACC-257 melanoma 105% | M14 melanoma 50.2% | HCT-15 colon 34.5% | HT29 colon 51.6% | SNB-75 CNS 48.9% | SNB-19 CNS 56.8% | U251 CNS 52.7% | PC-3 prostate 42.1% | SK-MEL-5 melanoma 69.5% | UACC-62 melanoma 45.7% | LOX IMVI melanoma 14.6% | SK-MEL-28 melanoma 68.4%

NS(=O)(=O)c1ccc(N=Nc2c(O)n(Cc3ccccc3)c3ccc(Cl)cc23)cc1
active: SNB-75 CNS -9.32%
inactive: DU-145 prostate 87.3% | K-562 leukemia 82.4% | MALME-3M melanoma 70.5% | MDA-MB-231 breast 75.9% | RXF 393 renal 45.5% | SF-268 CNS 65.2% | SF-295 CNS 93.7% | SF-539 CNS 61.5% | UACC-257 melanoma 92.1% | M14 melanoma 88.1% | HCT-15 colon 88.8% | HT29 colon 94.6% | SNB-19 CNS 40.8% | U251 CNS 81.7% | PC-3 prostate 83.8% | SK-MEL-5 melanoma 80.5% | UACC-62 melanoma 66.6% | LOX IMVI melanoma 97.6% | SK-MEL-28 melanoma 93.2%

CCO/C=N/C1=C(C#N)C(c2ccc(Cl)cc2)c2sc3c(F)cccc3c2O1 (stereo not given)
inactive: DU-145 prostate 88.2% | K-562 leukemia 24.6% | MALME-3M melanoma 71.3% | MDA-MB-231 breast 71.3% | RXF 393 renal 76.9% | SF-268 CNS 68.5% | SF-295 CNS 52.8% | SF-539 CNS 81.6% | UACC-257 melanoma 89% | M14 melanoma 46.1% | HCT-15 colon 35.7% | HT29 colon 89.5% | SNB-75 CNS 42.6% | SNB-19 CNS 51.2% | U251 CNS 45.7% | PC-3 prostate 67.1% | SK-MEL-5 melanoma 64.9% | UACC-62 melanoma 35.9% | LOX IMVI melanoma 51.8% | SK-MEL-28 melanoma 73.6%

Cc1ccc(NC(=O)c2sc3nc(C)c(Br)c(C)c3c2N)cc1
inactive: DU-145 prostate 66.6% | K-562 leukemia 95.5% | MALME-3M melanoma 53.8% | MDA-MB-231 breast 55.3% | RXF 393 renal 43.3% | SF-268 CNS 49% | SF-295 CNS 60% | SF-539 CNS 65.1% | UACC-257 melanoma 90.3% | M14 melanoma 79% | HCT-15 colon 93.4% | HT29 colon 87.4% | SNB-75 CNS 20.9% | SNB-19 CNS 66.3% | U251 CNS 50.8% | PC-3 prostate 53.7% | SK-MEL-5 melanoma 73.1% | UACC-62 melanoma 67.2% | LOX IMVI melanoma 62.1% | SK-MEL-28 melanoma 75.4%

CCc1ccccc1-n1c(-c2ccc(OC)cc2)cc(-c2ccc(OC)cc2)c(C#N)c1=O
inactive: DU-145 prostate 98.6% | K-562 leukemia 108% | MALME-3M melanoma 99.6% | MDA-MB-231 breast 62% | RXF 393 renal 32.2% | SF-268 CNS 51.9% | SF-295 CNS 55.1% | SF-539 CNS 23% | UACC-257 melanoma 111% | M14 melanoma 100% | HCT-15 colon 106% | HT29 colon 110% | SNB-19 CNS 33.7% | U251 CNS 60.9% | PC-3 prostate 89.5% | SK-MEL-5 melanoma 102% | UACC-62 melanoma 81.6% | LOX IMVI melanoma 95% | SK-MEL-28 melanoma 98.7%
active: SNB-75 CNS 2.64%

COCCOc1cc2ncnc(N3CCN(c4cc(S(C)(=O)=O)c(C)cc4Cl)CC3)c2cc1OCCOC
inactive: DU-145 prostate 96.8% | K-562 leukemia 88.9% | MALME-3M melanoma 87% | MDA-MB-231 breast 96% | RXF 393 renal 99.7% | SF-268 CNS 91.8% | SF-295 CNS 90.5% | SF-539 CNS 92% | UACC-257 melanoma 91.1% | M14 melanoma 111% | HCT-15 colon 95.7% | HT29 colon 94.4% | SNB-75 CNS 98.8% | SNB-19 CNS 96.8% | U251 CNS 85.3% | PC-3 prostate 81.5% | SK-MEL-5 melanoma 77% | UACC-62 melanoma 94.2% | LOX IMVI melanoma 93.5% | SK-MEL-28 melanoma 107%

Oc1c(I)cc(I)cc1CNCc1ccccn1
active: M14 melanoma 8.61%
inactive: DU-145 prostate 49.9% | K-562 leukemia 20.9% | MALME-3M melanoma 42.5% | MDA-MB-231 breast 38.3% | RXF 393 renal 70.2% | SF-268 CNS 36.8% | SF-295 CNS 25.7% | SF-539 CNS 20.2% | UACC-257 melanoma 15.4% | HCT-15 colon 26.8% | HT29 colon 36.6% | SNB-75 CNS 75.6% | SNB-19 CNS 30.5% | U251 CNS 15.6% | PC-3 prostate 39.5% | SK-MEL-5 melanoma 37.3% | UACC-62 melanoma 19.6% | LOX IMVI melanoma 30.2% | SK-MEL-28 melanoma 48.6%

CCOC(=O)c1cc(C)n(-c2ccc(C(=O)O)cc2)c1C
inactive: K-562 leukemia 116% | MALME-3M melanoma 130% | MDA-MB-231 breast 80% | RXF 393 renal 80.8% | SF-268 CNS 92.3% | SF-295 CNS 90.7% | SF-539 CNS 105% | UACC-257 melanoma 96.5% | M14 melanoma 89.7% | HCT-15 colon 24.8% | HT29 colon 37.8% | SNB-75 CNS 130% | SNB-19 CNS 94.5% | U251 CNS 96.3% | PC-3 prostate 83.3% | SK-MEL-5 melanoma 92% | UACC-62 melanoma 86.7% | LOX IMVI melanoma 80.2% | SK-MEL-28 melanoma 127%
active: DU-145 prostate 7.16%

O=C(/C=C/c1cccs1)Nc1ncc(Cc2ccccc2F)s1
inactive: DU-145 prostate 11.4% | K-562 leukemia 24% | MALME-3M melanoma 40.5% | MDA-MB-231 breast 33.8% | SF-268 CNS 55.9% | UACC-257 melanoma 58.6% | HCT-15 colon 27.1% | SNB-19 CNS 28.9% | U251 CNS 17% | PC-3 prostate 29.6% | UACC-62 melanoma 16.8% | LOX IMVI melanoma 20.4% | SK-MEL-28 melanoma 54.4%
active: RXF 393 renal -32.4% | SF-295 CNS 9.52% | SF-539 CNS -4.04% | M14 melanoma -3.15% | HT29 colon 8.61% | SNB-75 CNS -7.95% | SK-MEL-5 melanoma 6.05%

Oc1c(Br)cc(Br)c2ccc(Cn3cc(-c4ccc(C(F)(F)F)cc4)nn3)nc12
inactive: DU-145 prostate 46.2% | MALME-3M melanoma 16.7% | MDA-MB-231 breast 96.3% | SF-268 CNS 85.7% | SF-295 CNS 105% | SF-539 CNS 56.2% | UACC-257 melanoma 54.9% | M14 melanoma 48.6% | HCT-15 colon 25.2% | HT29 colon 59% | SNB-75 CNS 77.2% | SNB-19 CNS 94% | U251 CNS 102% | PC-3 prostate 77.6% | SK-MEL-5 melanoma 98.2% | UACC-62 melanoma 67.8% | LOX IMVI melanoma 11.5% | SK-MEL-28 melanoma 48.1%
active: K-562 leukemia 6.39% | RXF 393 renal 1.8%

N#CC1=C(N)Oc2c(ccc3ccccc23)C1c1ccccc1 (stereo not given)
inactive: DU-145 prostate 13.4% | MALME-3M melanoma 46.5% | MDA-MB-231 breast 28.3% | RXF 393 renal 68.5% | SF-268 CNS 19.2% | UACC-257 melanoma 37.5% | SNB-75 CNS 35.6% | SNB-19 CNS 26.6% | UACC-62 melanoma 26.9% | SK-MEL-28 melanoma 49.4%
active: K-562 leukemia 9.05% | SF-295 CNS 8.94% | SF-539 CNS -3.42% | M14 melanoma 3.13% | HCT-15 colon 8.12% | HT29 colon -2.07% | U251 CNS 9.37% | PC-3 prostate 6.19% | SK-MEL-5 melanoma 4.54% | LOX IMVI melanoma 7.97%
